The values that follow come from PubChem BioAssay (NCATS).

Records with an inconclusive call do not appear. Calls of active or inactive are those of the source. Calls follow the shape of the dose curve; as a rule, active = well fitted inhibition curve with a large enough effect; inconclusive = small, poorly fitted or top-dose-only effect; inactive = flat fitted curve, though single readings scatter.

Holding throughout (experiment): qHTS profiling for inhibitors of Plasmodium falciparum proliferation (AID 504749); also: nearly all actives have a fitted effect of over 60% in size
Settings in all cases: P. falciparum in erythrocytes, SYBR Green DNA, 72 h; series mostly up to 28.7 µM

For assay [1], the system named is C2A. In short, it runs like this:
(§1)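 Fluorescence of SYBR Green-bound parasite DNA, read at 485/535 nm, served as the growth measure. Infected erythrocytes were cultured with compound 72 h; artemisinin (0.29 uM) and DMSO wells defined the normalization range.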

The test system of assay [2] is CP185. In short, it runs like this:
as §1

For assay [3], the system named is CP191. In outline: as §1
In assay [4] the test system is CP192. In short, it runs like this:
as §1

Assay [5] deals with CP194. In short, it runs like this:
as §1

The test system of assay [6] is CP201. In short, it runs like this:
as §1

Assay [7] relates to CP211. In outline: as §1
Assay [8] relates to CP215. In short, it runs like this:
as §1

In assay [9] the test system is CP217. In short, it runs like this: as §1
In assay [10] the test system is CP203. In outline:
as §1
Potency is read from the fitted curve at half-maximal effect.

Turning to `CCCOc1ccccc1-c1nc2n[nH]nc2c(=O)[nH]1`, the Potency result in assay [1], in assay [2], in [3], in assay [4], in assay [5] and in [6] was “inactive” in each case. Also, the Potency entry in [7], in assay [8] and in assay [9] was “inactive” throughout.
On to `COC(=O)[C@H]1[C@H]2C[C@@H]3c4[nH]c5cc(OC)ccc5c4CCN3C[C@H]2C[C@@H](OC(=O)c2cc(OC)c(OC)c(OC)c2)[C@@H]1OC`, for which the Potency in assay [1] is 11.2 µM (active); in assay [2] it was 7.94 µM (active); in assay [3], 8.91 µM (active); in assay [4], 13.5 µM (active); in assay [5], 9.53 µM (active); in assay [6], 12 µM (active). The Potency in assay [7] was 6.75 µM (active); in assay [8] it was 9.53 µM (active); in assay [9], 11.2 µM (active).
`O=C(O)CP(=O)(O)O`: the Potency entry in [1], in assay [2], in assay [3], in assay [4], in [5] and in assay [6] was “inactive” throughout. Besides, the Potency result in [7], in assay [8] and in assay [9] was “inactive” in each case.
As for `OC(CCN1CCCCC1)(c1ccccc1)C1CCCCC1` (configuration not stated), the Potency result in [1], in assay [2], in [3], in [4], in [6] and in [7] was “inactive” throughout. The Potency result in [8] and in assay [9] was “inactive” each time.
With `CC(=O)OCC1=C(C(=O)O)N2C(=O)[C@@H](NC(=O)Cc3cccs3)[C@H]2SC1`, the Potency entry in assay [1], in [2], in [3], in assay [4], in [5] and in [6] was “inactive” throughout. The Potency result in assay [7], in assay [8] and in [9] was “inactive” throughout.
For `COc1ccc([C@@H]2Sc3ccccc3N(CCN(C)C)C(=O)[C@@H]2OC(C)=O)cc1`, the Potency result in assay [1], in assay [2], in [3], in [4], in assay [5] and in assay [6] was “inactive” each time. The Potency result in assay [7], in assay [8] and in assay [9] was “inactive” each time.
As for `C[N+](C)(C)CCOC(N)=O`, the Potency entry in [1], in assay [2], in assay [3], in assay [4], in assay [5] and in assay [6] was “inactive” in each case. The Potency result in assay [7], in assay [8] and in [9] was “inactive” each time.
Take `CCOC(=O)c1cnc2c(cnn2CC)c1NN=C(C)C`: the Potency result in [1], in [2], in assay [3], in [4], in assay [5] and in assay [6] was “inactive” each time. Moreover, the Potency result in assay [7], in assay [8] and in assay [9] was “inactive” throughout.
Consider `CCNC(=O)N1CCN(CCCC(c2ccc(F)cc2)c2ccc(F)cc2)CC1`, for which the Potency in assay [1] is 1.41 µM (active); in assay [2] it was 0.447 µM (active); in assay [3] it was 1.12 µM (active); in [4] it was 7.57 µM (active); in assay [5], 7.57 µM (active); in [6], 7.57 µM (active). In addition, the Potency was 5.36 µM (active) in assay [7], 4.26 µM (active) in [8] and 1.12 µM (active) in assay [9].
On to `NCCCNCCSP(=O)(O)O`, for which the Potency result in [1], in [2], in [3], in assay [4], in assay [5] and in assay [6] was “inactive” in each case. For the same molecule, the Potency result in assay [7], in [8] and in assay [9] was “inactive” each time.
`CN(C)CC/C=C1\c2ccccc2COc2ccccc21`: the Potency entry in [3] and in assay [4] was “inactive” in each case. The Potency in assay [10] was 13.5 µM (active).
`CN(C)CCN(Cc1cccs1)c1ccccn1`: the Potency result in assay [3] was “inactive”.
Take `CN1C[C@H](C(=O)N[C@]2(C)O[C@@]3(O)[C@@H]4CCCN4C(=O)[C@H](Cc4ccccc4)N3C2=O)C[C@@H]2c3cccc4[nH]cc(c34)C[C@H]21`: the Potency in assay [5] was 12 µM (active); in assay [10], 10.7 µM (active); in assay [7], 12 µM (active); in [8], 13.5 µM (active).
For `CN(C)CCCN1c2ccccc2Sc2ccccc21`, the Potency entry in assay [3] and in assay [4] was “inactive” in each case.
`CN(C)C/C=C(/c1ccc(Br)cc1)c1cccnc1`: the Potency entry in assay [1], in assay [2], in [5], in assay [6], in [8] and in [9] was “inactive” throughout.
For the molecule `C[n+]1cc2c3c(ccc2c2ccc4cc5c(cc4c21)OCO5)OCO3`, the Potency result in assay [1], in [2], in [4], in [5], in assay [6] and in assay [7] was “inactive” each time. Further, the Potency result in [8] was “inactive”.
With `COCCOC(=O)C1=C(C)NC(C)=C(C(=O)OC(C)C)C1c1cccc([N+](=O)[O-])c1` (configuration not stated), in [1], the Potency entry was “inactive”. The Potency in [10] was 12 µM (active).
Regarding `CC1=NS(=O)(=O)c2cc(Cl)ccc2N1`, the Potency entry in [1], in assay [4], in assay [5], in [6], in [10] and in [7] was “inactive” in each case. Further, the Potency result in assay [8] and in assay [9] was “inactive” in each case.
In the case of `NC1=NCC2c3ccccc3Cc3ccccc3N12` (configuration not stated), the Potency entry in assay [1], in [2], in assay [4], in [5], in [6] and in assay [7] was “inactive” throughout. The Potency entry in assay [9] is “inactive”.
On to `COC(=O)[C@@H](N)Cc1ccc(O)c(O)c1`, for which the Potency result in assay [2], in assay [3], in [4], in assay [5], in [6] and in assay [7] was “inactive” each time. Further, the Potency entry in assay [8] and in assay [9] was “inactive” each time.
In the case of `CC1=C(C)C(=O)C(CCCCC#CCCCC#CCO)=C(C)C1=O`, the Potency is 10 µM (active) in assay [1], 19 µM (active) in assay [5], 15.1 µM (active) in assay [8] and 10 µM (active) in assay [9].
On to `O=C(CCCN1CCC(O)(c2cccc(C(F)(F)F)c2)CC1)c1ccc(F)cc1`, for which the results for the Potency in [1], in assay [3] and in [8] were 11.2 µM (active), 7.94 µM (active) and 10.7 µM (active), respectively. Further, the Potency result in assay [6] is “inactive”.
`CC(C)COCC(CN(Cc1ccccc1)c1ccccc1)N1CCCC1` (configuration not stated): the Potency result in assay [1], in assay [3], in assay [4], in [5], in assay [7] and in assay [9] was “inactive” in each case. In addition, the Potency in [8] is 7.57 µM (active).
On to `CN(C)CCCN1c2ccccc2Sc2ccc(C(F)(F)F)cc21`, for which the Potency entry in [1], in [4], in assay [6] and in assay [7] was “inactive” each time.
For the molecule `OCCN1CCN(CC/C=C2/c3ccccc3Sc3ccc(C(F)(F)F)cc32)CC1`, the Potency in assay [3] was 5.01 µM (active); in assay [4], 9.53 µM (active); in assay [5], 7.57 µM (active); in assay [6] it was 10.7 µM (active); in assay [7], 5.36 µM (active); in [8] it was 12 µM (active).
In the case of `CCCN1C[C@H](CSC)C[C@@H]2c3cccc4[nH]cc(c34)C[C@H]21`, the Potency result in assay [2], in assay [4], in assay [6] and in assay [8] was “inactive” in each case.
Take `CC(C)(C)c1ccc(C(=O)CCCN2CCC(OC(c3ccccc3)c3ccccc3)CC2)cc1`: the Potency in assay [9] was 7.94 µM (active).
As to `Cc1scc2c1N(C(=O)CN1CCN(C)CC1)c1ccccc1NC2=O`, the Potency entry in [1], in assay [2], in assay [4], in assay [5], in assay [6] and in assay [7] was “inactive” throughout. Moreover, the Potency entry in [8] and in [9] was “inactive” throughout.
For `C=CCc1ccccc1OCC(O)CNC(C)C` (configuration not stated), in assay [1], the Potency entry was “inactive”. In [5], the Potency was 15.1 µM (active).
For the molecule `CCN(CC)CCNC(=O)c1cc(S(C)(=O)=O)ccc1OC`, the Potency result in assay [1], in assay [2], in assay [3] and in [9] was “inactive” throughout.
Turning to `CCCCCCCC/C=C\CCCCCCCC(=O)NCc1ccc(O)c(OC)c1`, the Potency in [2] is 11.2 µM (active); in assay [3], 12.6 µM (active). Further, the Potency result in assay [4], in [5], in assay [6], in assay [10], in assay [7] and in assay [8] was “inactive” each time.
With `C[C@H](CS)C(=O)N1CCC[C@H]1C(=O)O`, the Potency entry in assay [1], in assay [2], in [3], in assay [5], in assay [6] and in [10] was “inactive” throughout. The Potency entry in assay [8] and in assay [9] was “inactive” throughout.
In the case of `CCN(CC)CCOCCOC(=O)C1(c2ccccc2)CCCC1`, the Potency entry in assay [2], in [4], in assay [6] and in [7] was “inactive” in each case. Moreover, the Potency was 7.94 µM (active) in assay [3], 15.1 µM (active) in [8] and 11.2 µM (active) in assay [9].
Consider `CCc1cccc(N(C)C(N)=Nc2cccc3ccccc23)c1`, for which the Potency result in assay [1] and in assay [4] was “inactive” throughout. Besides, the Potency in assay [10] was 4.78 µM (active).
